In PubChem BioAssay (NCATS):
Results filed as inconclusive are left out. Calls of active or inactive are those of the source. Unless noted, calls follow the shape of the dose curve; as a rule, active = well fitted curve in the direction sought with a large enough effect; inconclusive = small, poorly fitted or top-dose-only effect, or another doubt; inactive = no such curve, though single readings can be large; an effect the other way counts as inactive or inconclusive.

What was measured:
[1] = Quantitative High-Throughput drug screen in 47 multiple myeloma cell lines against the NCATS MIPE library collection: KMS34_JCRB cell viability assay (AID 1918985); also: nearly all actives have a fitted effect of over 40% in size
In short: (§1)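 500 cells/well; MIPE 4.0 drugs pin-transferred; 48 h, 37C, 5% CO2. CellTiter-Glo, 5 min RT, luminescence. Controls: DMSO 100%, media 0%.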

[2] = Quantitative High-Throughput drug screen in 47 multiple myeloma cell lines against the NCATS MIPE library collection: SKMM1_PLB cell viability assay (AID 1919863); details: SKMM1 myeloma viability, CellTiter-Glo ATP, 48 h; viability: stronger effect = lower value; also: nearly all actives have a fitted effect of over 35% in size
In short: as §1

[3] = Quantitative High-Throughput drug screen in 47 multiple myeloma cell lines against the NCATS MIPE library collection: UTMC2_PLB cell viability assay (AID 1919868); details: CellTiter-Glo ATP luminescence, 48 h; viability (% of DMSO control): at 45.8 µM (top of the series) unless noted; also: nearly all actives have a fitted effect of over 55% in size
In short: as §1

[4] = Quantitative High-Throughput drug screen in 47 multiple myeloma cell lines against the NCATS MIPE library collection: PCM6_Riken cell viability assay (AID 1919870); also: nearly all actives have a fitted effect of over 30% in size
In short: as §1

[5] = Quantitative High-Throughput drug screen in 47 multiple myeloma cell lines against the NCATS MIPE library collection: KMS11_JCRBsus cell viability assay (AID 1919873); also: nearly all actives have a fitted effect of over 50% in size
In short: as §1

[6] = Quantitative High-Throughput drug screen in 47 multiple myeloma cell lines against the NCATS MIPE library collection: KMS28BM_JCRB cell viability assay (AID 1919874); also: nearly all actives have a fitted effect of over 35% in size
In short: as §1

[7] = qHTS drug screen for cell cycle checkpoint inhibitors in PARPi-resistant BRCA-mutant ovarian cancer cell lines. (AID 1963452; calls by dose curve); details: PEO1/OlaR viability, CellTiter-Glo luminescence, 96 h; for Z-AUC: stronger effect = lower value
In short: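 PEO1, PEO4 and PEO1/OlaR ovarian cancer cells, 600 per well, exposed 96 h at 37C to a dilution series. Viability read by CellTiter-Glo luminescence, normalized to DMSO and empty wells; activity summarized as Z-AUC.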

[8] = qHTS for identification of novel therapeutic agents for treatment of microphthalmiaassociated transcription factor (MiT) renal cell carcinoma (RCC) (AID 1963991; calls by dose curve); details: CellTiter-Glo, 48 h; for z-score: stronger effect = lower value; for Potency: active = Z-AUC below -0.8 in all three lines
In short: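 Curves over 11 concentrations were fitted to CellTiter-Glo luminescence, scaled between empty wells (0%) and DMSO (100%) viability. Cells were UOK109, UOK124 and UOK145 TFE3-fusion RCC lines at 500/well, exposed 48 hours at 37 C.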

[9] = Quantitative High-Throughput drug screen in 47 multiple myeloma cell lines against the NCATS MIPE library collection: OPM1_PLB cell viability assay (AID 1918989); also: nearly all actives have a fitted effect of over 40% in size
In short: as §1

[10] = Quantitative High-Throughput drug screen in 47 multiple myeloma cell lines against the NCATS MIPE library collection: U266_ATCC cell viability assay (AID 1919864); also: nearly all actives have a fitted effect of over 35% in size
In short: as §1

[11] = Quantitative High-Throughput drug screen in 47 multiple myeloma cell lines against the NCATS MIPE library collection: XG6_PLB cell viability assay (AID 1919865); also: nearly all actives have a fitted effect of over 40% in size
In short: as §1

[12] = Quantitative High-Throughput drug screen in 47 multiple myeloma cell lines against the NCATS MIPE library collection: XG1_PLB cell viability assay (AID 1919866); also: nearly all actives have a fitted effect of over 35% in size
In short: as §1

[13] = Quantitative High-Throughput drug screen in 47 multiple myeloma cell lines against the NCATS MIPE library collection: RPMI8226_ATCC cell viability assay (AID 1919871); also: nearly all actives have a fitted effect of over 30% in size
In short: as §1

[14] = Quantitative High-Throughput drug screen in 47 multiple myeloma cell lines against the NCATS MIPE library collection: OPM2_DSMZ cell viability assay (AID 1919872); also: nearly all actives have a fitted effect of over 30% in size
In short: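 Myeloma cells (500 per well) were exposed to MIPE 4.0 compounds by pin transfer and incubated 48 hours at 37C, 5% CO2. Viability was read as ATP by CellTiter-Glo luminescence, normalised to DMSO (100%) and media-only (0%) wells.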

[15] = Quantitative High-Throughput drug screen in 47 multiple myeloma cell lines against the NCATS MIPE library collection: OCIMY7_PLB cell viability assay (AID 1918987); also: nearly all actives have a fitted effect of over 65% in size
In short: as §1

[16] = Quantitative High-Throughput drug screen in 47 multiple myeloma cell lines against the NCATS MIPE library collection: OCIMY5_PLB cell viability assay (AID 1918988); also: nearly all actives have a fitted effect of over 65% in size
In short: as §1

[17] = Quantitative High-Throughput drug screen in 47 multiple myeloma cell lines against the NCATS MIPE library collection: VP6_DJ cell viability assay (AID 1919867); also: nearly all actives have a fitted effect of over 40% in size
In short: as §1

[18] = Quantitative High-Throughput drug screen in 47 multiple myeloma cell lines against the NCATS MIPE library collection: PE2_PLB cell viability assay (AID 1919869); also: nearly all actives have a fitted effect of over 35% in size
In short: as §1

[19] = qHTS profiling for inhibitors of Plasmodium falciparum proliferation (AID 504749);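 as to activity, negative = inhibition: 0% = DMSO vehicle and full inhibition = artemisinin control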; as to all read-outs here: nearly all actives have a fitted effect of over 60% in size; details: P. falciparum in erythrocytes, SYBR Green DNA, 72 h; for activity, negative = inhibition: at 28.7 µM (top of the series)
In short: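 SYBR Green fluorescence (ex 485 nm, em 535 nm) reports parasite DNA after 72 h compound exposure of infected red cells at 0.3% parasitemia, 2.5% hematocrit; signal normalized to 0.29 uM artemisinin and vehicle wells.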

[20] = measured here: PEO1 parental Z-AUC
[21] = TFE3-RCC UOK109 viability, measured here: UOK109 Z-AUC
[22] = TFE3-RCC viability, measured here: UOK124 Z-AUC
[23] = TFE3-RCC viability, measured here: UOK145 Z-AUC
Potency is read from the fitted curve at half-maximal effect.

Clc1cccc(-n2nnnc2NCc2ccccc2Oc2ccccn2)c1Cl
-0.372: z-score [8, 23]
-0.1: z-score [8, 21]
inactive: Potency [1] | viability [2] 120% | Potency [3] | Potency [4] | Potency [5] | Potency [6] | Z-AUC [7] -0.248
0.284: z-score [8, 22]
0.0945: Z-AUC ([7]; measured here: PEO4 Z-AUC)
-0.502: Z-AUC [7, 20]

Cn1c2cc(S(C)=O)sc2c2cnn(Cc3cccc(N)c3)c(=O)c21 (stereo not given)
0.817: Z-AUC [7, 20]
0.912: Z-AUC ([7]; measured here: PEO4 Z-AUC)
inactive: Potency [1] | Potency [9] | viability [2] 114% | Potency [10] | Potency [11] | Potency [12] | Potency [4] | Potency [13] | Potency [14] | Potency [5] | Potency [6] | Z-AUC [7] 1.34

Cc1[nH]c2ccccc2c1CCNCc1ccc(C=CC(=O)NO)cc1
active: Potency [1] 0.0526 µM | Potency [15] 0.0743 µM | Potency [16] 0.0418 µM | Potency [2] 0.105 µM | Potency [12] 0.105 µM | Potency [17] 0.0187 µM | Potency [3] 0.0148 µM | Potency [18] 0.0935 µM | Potency [13] 0.118 µM | Potency [14] 0.0935 µM | Potency [5] 0.0662 µM | Potency [6] 0.0526 µM | Potency ([8]; TFE3-RCC UOK109 viability) 0.418 µM
-1.86: z-score [8, 21]
-3.24: z-score [8, 22]
-1.46: z-score [8, 23]

Cc1cc(Nc2cc(CN3CCOCC3)c3nc(C)c(Cc4ccc(Cl)cc4F)n3n2)n[nH]1
inactive: Z-AUC [7] -0.469
-0.486: Z-AUC [7, 20]
-1.95: Z-AUC ([7]; measured here: PEO4 Z-AUC)
active: Potency [15] 2.64 µM | Potency [16] 3.32 µM | Potency [9] 16.6 µM | Potency [2] 16.6 µM | Potency [10] 20.9 µM | Potency [11] 13.2 µM | Potency [12] 0.833 µM | Potency [17] 13.2 µM | Potency [3] 2.35 µM | Potency [18] 5.26 µM | Potency [13] 2.35 µM | Potency [5] 1.18 µM | Potency [6] 14.8 µM

COC(=O)C[C@](O)(CCCC(C)(C)O)C(=O)O[C@@H]1C(OC)=C[C@]23CCCN2CCc2cc4c(cc2[C@H]13)OCO4
0.544: z-score [8, 22]
0.67: z-score [8, 23]
-2.08: Z-AUC [7, 20]
0.959: z-score [8, 21]
inactive: Potency [15] | Potency [11] | Potency [12] | Potency [13] | Potency [14]
active: Potency [1] 16.6 µM | Potency [18] 20.9 µM | Potency [5] 29.6 µM | Potency [6] 10.5 µM | Potency [7] 0.436 µM | Potency ([19]; parasite line A) 0.0251 µM | Potency ([19]; parasite line B) 0.0251 µM
-2.6: Z-AUC ([7]; measured here: PEO4 Z-AUC)

CC(C)=CCCC(C)=CCCC(C)=CCSc1ccccc1C(=O)O
active: Potency [1] 1.32 µM | Potency [16] 1.48 µM | Potency [2] 2.64 µM | Potency [11] 4.18 µM | Potency [12] 0.662 µM | Potency [3] 1.18 µM | Potency [18] 2.35 µM | Potency [4] 6.62 µM | Potency [13] 0.418 µM | Potency [14] 4.18 µM | Potency [5] 0.209 µM | Potency [6] 5.9 µM

Cc1cc(Nc2cc(NC(=O)c3c(Cl)cccc3Cl)ccn2)nc(N)n1
-0.959: Z-AUC ([7]; measured here: PEO4 Z-AUC)
inactive: Z-AUC [7] -0.241
-1.26: Z-AUC [7, 20]
active: Potency [1] 1.18 µM | Potency [15] 0.59 µM | Potency [10] 6.62 µM | Potency [11] 4.69 µM | Potency [12] 1.18 µM | Potency [3] 2.96 µM | Potency [18] 2.96 µM | Potency [4] 2.35 µM | Potency [5] 0.372 µM

CN(C)CCCN=c1c2ccccc2n(C)c2[nH]c(=O)n(C)c(=O)c12
inactive: Z-AUC [7] 0.193
active: Potency [1] 18.7 µM | Potency [16] 18.7 µM | Potency [2] 14.8 µM | Potency [11] 5.9 µM | Potency [12] 14.8 µM | Potency [17] 14.8 µM | viability (% of DMSO control) [3] 91.5% | Potency [18] 16.6 µM | Potency [4] 14.8 µM | Potency [5] 14.8 µM | Potency [6] 16.6 µM
1.79: Z-AUC [7, 20]
1.54: Z-AUC ([7]; measured here: PEO4 Z-AUC)

CN1c2cc(O)c(N=NC(N)=O)cc2CC1S(=O)(=O)O (stereo not given)
inactive: Potency [1] | Potency [16] | Potency [9] | viability [2] 97.7% | Potency [18] | Potency [4] | Potency [13] | Potency [5] | Potency [6] | activity, negative = inhibition ([19]; parasite line A) -0.188% | activity, negative = inhibition ([19]; parasite line B) 7.8%
0.51: z-score [8, 23]
active: Potency [14] 14.8 µM
0.697: z-score [8, 22]
0.359: z-score [8, 21]

COc1ccc2c(OCc3nnc4ccc(-c5ccccc5)nn34)ccnc2c1
inactive: Potency [1] | Potency [10] | Potency [12] | Potency [4] | Potency [13] | Potency [5] | Potency [6] | Z-AUC [7] -0.0998
active: Potency [11] 0.469 µM | Potency [18] 1.87 µM
0.516: Z-AUC ([7]; measured here: PEO4 Z-AUC)
0.23: Z-AUC [7, 20]

CC[C@@H]1C(=O)N(C)c2cnc(Nc3ccc(C(=O)NC4CCN(C)CC4)cc3OC)nc2N1C1CCCC1
-2.05: z-score [8, 22]
-1.29: z-score [8, 23]
active: Potency [1] 0.187 µM | Potency [16] 0.0372 µM | Potency [9] 0.0935 µM | Potency [2] 0.235 µM | Potency [10] 23.5 µM | Potency [12] 0.0083 µM | Potency [17] 2.96 µM | Potency [4] 7.43 µM | Potency [13] 7.43 µM | Potency [14] 0.059 µM | Potency [5] 0.0209 µM | Potency [6] 0.0118 µM | Potency [7] 0.0436 µM | Potency ([8]; TFE3-RCC UOK109 viability) 4.18 µM
-2.65: Z-AUC [7, 20]
-2.67: Z-AUC ([7]; measured here: PEO4 Z-AUC)
inactive: Potency [3]
-0.898: z-score [8, 21]
